# High-throughput results: PubChem, National Center for Advancing Translational Sciences (NCATS)
# This excerpt belongs to a sample that is enriched for hits.
# HT1080NT lethal: qHTS for induction of synthetic lethality in tumor cells producing 2HG: qHTS for the HT-1080-NT fibrosarcoma cell line; HT-1080-NT fibrosarcoma viability, CellTiter-Glo ATP luminescence, 48 h; Potency, µM (highest dose often 46.1 µM), for inactives: top-dose activity, negative = less viability, actives largely listed as cytotoxic; hit rate 1.6% among 360,000;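 also: NT is the 2HG producing partner of a matched IDH1 knockdown line; potency is read from the fitted curve at half-maximal effect; 0% = DMSO-treated cells and -100% = media-only wells without cells; nearly all actives have a fitted effect of over 55% in size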
#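 Luminescent CellTiter-Glo readout after 48 hours of compound exposure at 37 degrees C defined viability of HT-1080-NT cells. Activity was normalized to DMSO wells and cell-free media wells; concentration-response curves were fitted and assigned curve classes.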
# HT1080 IDH1KD tx: qHTS for induction of synthetic lethality in tumor cells producing 2HG: qHTS for the HT-1080-IDH1KD cell line; AID 686971, 2013; hit rate 2% among 360,000; HT-1080 IDH1 knockdown viability, ATP luminescence, 48 h; Potency, µM (series often up to 46.1 µM), inactives show top-dose activity, negative = toxicity, most hits filed as cytotoxic;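 also: potency is read from the fitted curve at half-maximal effect; 0% = DMSO wells and -100% = cell-free medium wells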
#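 Luminescent ATP read-out (CellTiter-Glo, 10 min at room temperature) after 48 h compound exposure at 37 °C gave viability of IDH1-knockdown HT-1080 cells. Activity was normalised to DMSO and cell-free wells, then fitted as concentration-response curves.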
# DT40 TDP1 no CPT: qHTS for Inhibitors of human tyrosyl-DNA phosphodiesterase 1 (TDP1): qHTS in cells in absence of CPT | Potency, µM (series often up to 46.2 µM), for inactives: at the highest dose activity change, negative = growth inhibition, usual class: inhibitors | AID 686978, 2013 | hit rate 15% among 420,000 | DT40 Tdp1-/- hTDP1 cells, no CPT, ATP luminescence, 48 h; also: potency is read from the fitted curve at half-maximal effect; nearly all actives have a fitted effect of over 55% in size
#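 Growth kinetics read by CellTiter-Glo luminescence after ≥48 hr at 37 °C. Cells: DT40 Tdp1-/- stably carrying human TDP1, 400 per well, compound exposure in the absence of CPT (DMSO vehicle).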
# ALOX12 inh: Primary qHTS assay for inhibitors of human arachidonate 12S-lipoxygenase (ALOX12): Round 2 | Potency, µM (doses to about 108 µM), for the others: top-dose activity change, negative = inhibition, hits mostly inhibitors | Polyunsaturated fatty acid lipoxygenase ALOX12 (Homo sapiens), P18054 | purified 12hLO, xylenol orange hydroperoxide absorbance | AID 1671190, 2021 | hit rate 1.1% among 580,000; also: potency is read from the fitted curve at half-maximal effect
# Target sequence (P18054 whole entry, looked up): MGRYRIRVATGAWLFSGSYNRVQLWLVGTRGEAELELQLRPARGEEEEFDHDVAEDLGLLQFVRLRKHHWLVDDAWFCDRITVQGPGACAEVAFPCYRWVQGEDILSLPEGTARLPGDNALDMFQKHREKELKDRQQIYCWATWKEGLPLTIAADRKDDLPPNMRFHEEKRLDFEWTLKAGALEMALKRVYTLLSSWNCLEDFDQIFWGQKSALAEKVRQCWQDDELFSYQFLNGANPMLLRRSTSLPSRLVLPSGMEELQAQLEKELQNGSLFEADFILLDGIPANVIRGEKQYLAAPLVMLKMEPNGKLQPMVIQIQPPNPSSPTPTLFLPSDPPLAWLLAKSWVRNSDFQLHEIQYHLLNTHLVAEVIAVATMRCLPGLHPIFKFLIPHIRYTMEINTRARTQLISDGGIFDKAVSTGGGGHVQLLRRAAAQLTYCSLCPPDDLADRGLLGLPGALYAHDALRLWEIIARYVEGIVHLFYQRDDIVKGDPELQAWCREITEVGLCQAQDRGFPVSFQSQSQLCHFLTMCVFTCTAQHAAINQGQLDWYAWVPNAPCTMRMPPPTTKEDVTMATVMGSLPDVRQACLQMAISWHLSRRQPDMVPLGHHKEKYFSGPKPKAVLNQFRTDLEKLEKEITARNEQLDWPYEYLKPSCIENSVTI
#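 Hydroperoxide product was detected by ferrous iron/xylenol orange as the 573 to 405 nm absorbance ratio. Arachidonic acid at 40 uM (final) was turned over for 30 min at room temperature by 150 nM human 12hLO, pH 7.0 Hepes buffer, after 15 min compound preincubation.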
# IL1B secr inh: qHTS for Inhibitors of Inflammasome Signaling: IL-1-beta AlphaLISA Primary Screen | THP-1 LPS/ATP IL-1B secretion, AlphaLISA, 16 h; hits give low values | activity change, % at 57.5 µM | hit rate 4.7% among 360,000; in the data active = activity change below about -50%; inconclusive = mostly about -30% to -49%
#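 THP-1 cells pretreated 1 hr with compounds (up to 57.5 uM final), then stimulated with LPS (250 ng/mL final) plus ATP (1.25 mM final); secreted IL-1B measured by AlphaLISA after 16 hr, decreased signal indicating inhibition.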
# DT40 TDP1 CPT: qHTS for Inhibitors of human tyrosyl-DNA phosphodiesterase 1 (TDP1): qHTS in cells in presence of CPT; AID 686979, 2013; chicken DT40 Tdp1-/-;hTDP1 cells + 20 nM CPT, ATP luminescence, 48 h; hit rate 12% among 420,000; Potency, µM (top dose mostly 46.2 µM), inactives show top-dose activity change, negative = growth inhibition, most hits filed as inhibitors; also: potency is read from the fitted curve at half-maximal effect; nearly all actives have a fitted effect of over 55% in size
#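 Chicken DT40 Tdp1-/- cells complemented with human TDP1, 400 cells/well, exposed to compounds plus 20 nM camptothecin for at least 48 h at 37 C; viability read as ATP content by CellTiter-Glo luminescence.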
# * marks the source's active call; other numbers are inactive results; ? = inconclusive; / = no result given; ! = not confirmed by another sample; [ ] = another dose, or the depositor's remark. Unless noted, calls follow the shape of the dose curve; as a rule, active = well fitted curve in the direction sought with a large enough effect; inconclusive = small, poorly fitted or top-dose-only effect, or another doubt; inactive = no such curve, though single readings can be large; an effect the other way counts as inactive or inconclusive. Unless noted, % is scaled to controls: 0 for no effect and ±100 for the full control effect.
SMILES,HT1080NT lethal,HT1080 IDH1KD tx,DT40 TDP1 no CPT,ALOX12 inh,IL1B secr inh,DT40 TDP1 CPT
C[C@@H](CN1CCC(Cc2ccccc2)CC1)[C@@H](O)c1ccc(O)cc1,-1%,-12%,7.3µM*!,?,-21,23µM*
CC1CCCN(c2ccc(C(=O)Nc3cccnc3)cc2[N+](=O)[O-])C1 (stereo not drawn),?,?,?,-4%,?,16µM*
Cc1cccc(N2CCN(C(=O)c3ccc(NC(=O)c4nsc5ccccc45)cc3)CC2C)c1 (stereo not drawn),/,/,6.5µM*,-2%,/,9.2µM*
COc1ccc(-c2ccc3c(c2)C(=O)N2CC[C@H](NC(=O)CSC)C[C@H]2C(=O)N3)cc1,/,/,/,15%[176 µM],/,/
OCc1nc2ccccc2n1CC(O)Cn1ccc2ccccc21 (stereo not drawn),-20%,-8%[9.24 µM],13µM*,0%,-5,16µM*
Cc1ccc(Nc2ncccc2C(N)=O)cc1,1%,0%,-6%,1%,-2,-15%
COC[C@@H]1[C@H](C(=O)Nc2ccc(OC)nc2)CCC(=O)N1C,/,/,/,31%,/,/
CCOc1ccccc1C1CC(=O)Nc2cc(OC)c(OC)c(OC)c21 (stereo not drawn),8%,13%,?,-1%,5,?
COc1ccc(/C=N/NC(=O)c2cc(-c3ccc(C)cc3C)nc3ccccc23)cc1COC(C)=O,-4%,-16%,1.5µM*,-14%,0,?
Cc1c(Cl)cccc1NC(=S)NN,-2%,3%,?,1%,-6,?
NS(=O)(=O)c1ccc2nc(NC(=O)Nc3ccccc3F)sc2c1,23%,-3%,8.2µM*,27%,?,?
Cc1ccc(-c2csc(Nc3ccccn3)n2)cc1C,/,/,/,32µM*,/,/
COc1ccc2c(c1)[C@H]1[C@H](CO2)[C@H](c2ccccc2)[C@]2(C)C(=O)N(Cc3ccc(C)cc3)CC(=O)N12,?,-17%,?,/,-56*,15µM*
CCN(CC)C(=O)C1=C(C)N(Cc2ccc(OC)cc2)C(=O)C(CC(=O)NCc2cccs2)C1 (stereo not drawn),5%,0%,?,-53%,-14,-18%
CCCc1c(-c2ccccc2OC)ncn1CCc1ccccc1OC,/,/,/,-10%,/,/
CN1CCN(c2nc3c(c(=O)[nH]2)CCN(Cc2cc(F)cc(F)c2)CC3)CC1,/,/,/,31%,/,/
C=CCOc1cccc(-c2nc(C(=O)NCc3cccc(F)c3)cs2)c1,/,/,/,-2%,/,/
Cc1ccc(-n2nnnc2-c2cnoc2-c2cccc(F)c2)cc1,-12%,-12%,?,?,47,26µM*
Cc1cccc(-n2c(N)cc(=O)[nH]c2=S)c1,-4%,0%,3%,-23%,20,?
O=C(OCC(=O)N1CCc2ccccc21)c1ccc(Cl)c([N+](=O)[O-])c1,/,/,/,-24%,/,/
CCOC(=O)c1ccc(-n2c(N)c(C(=O)OC)c3nc4ccccc4nc32)cc1,/,/,7.3µM*,-15%,/,5.8µM*
COc1ccc(N2CC(O)(c3ccc(OC(F)F)cc3)[N+]3=C2CCCC3)cc1 (stereo not drawn),-14%,-8%,?,43%,-54*,16µM*
CSc1ccc(CCNC(=O)Cn2ccc3cc(S(=O)(=O)N4CCCCCC4)ccc32)cc1,/,/,?,-22%,/,15µM*
CC(=O)N1CCC(N2CC[C@H](CO)[C@H](NC(=O)C3CC3)C2)CC1,/,/,/,17%,/,/
CCCCc1c(-c2ccccc2Br)ncn1CCc1ccccc1OC,?,?,21µM*,?,-79*,15µM*
SMILES,HT1080NT lethal,HT1080 IDH1KD tx,DT40 TDP1 no CPT,ALOX12 inh,IL1B secr inh,DT40 TDP1 CPT
CCOc1ccccc1NC(=O)Nc1ccc(-c2nnc3n2CCCC3)cc1,/,/,/,19%,/,/
O=C(CCCn1cncn1)N1CCCC(CCc2ccccc2C(F)(F)F)C1 (stereo not drawn),/,/,/,31%,/,/
CN1C(=O)CCC2(CNC(=O)Nc3ccc4c(c3)OCCO4)CCC=C12 (stereo not drawn),/,/,/,26%,/,/
COc1cc(/C=C2/C(=N)N3C=CSC3=NC2=O)ccc1OCCCOc1ccccc1C,-11%,?,?,9%,8,?
COc1ccc(CN[C@H]2[C@H](O)[C@H](O)C[C@@H]2c2ccc(N3CCOCC3)nc2)cn1,/,/,/,-29%[176 µM],/,/
Cc1cccc(C)c1-c1ccc(CN2C(CC(C)C)C(=O)N(Cc3cn(CC4CCCCC4)nn3)CCS2(=O)=O)cc1 (stereo not drawn),?,?,23µM*,-85%,-13,?
C=CCSc1nc(=O)n2ccc(C)cc2n1,14%,15%,?,12%,1,-17%
CCOC(=O)CNC(=S)SC,1%,-7%,0%,122%,2,17%
Cc1onc(-c2c(F)cccc2Cl)c1C(=O)Nc1sc2c(c1C(N)=O)CCC2,11µM*,14µM*,11µM*,?,?,11µM*
O=C1CO[C@H]2CN(Cc3c[nH]c4ccccc34)C[C@H]2N1Cc1ccccn1,/,/,/,20%[176 µM],/,/
CCN1C=C(Cc2ccc(F)cc2)C2=C(C1)C(c1ccc(F)cc1)C(C#N)=C(N)O2 (stereo not drawn),?,-1%[9.24 µM],16µM*,?,-103*,?
Cc1ccc(-c2noc([C@@H](N)CCCCN)n2)nn1,/,/,/,12%,/,/
CCOC(=O)c1c(NC(=S)Nc2ccccc2)sc2c1CC(C)(C)SC2,-1%,-13%,?,?,0,16µM*
Cc1ccc(C)c(N(C(=O)Cn2nnc(-c3cccs3)n2)C(C(=O)NC2CC2)c2ccc(C)o2)c1 (stereo not drawn),0%,5%,11µM*,-19%,18,?
COc1cccc(Nc2n[nH]c(=S)s2)c1,12%,26%,-1%,45µM*,13,-15%
Cc1cc2cc(-c3c(C)noc3C)nc(-c3ccnn3C)c2o1,/,/,/,2%[176 µM],/,/
O=C(NC1CCN(Cc2ccc(F)cc2)CC1)c1ccccc1,22%,10%,-27%,-11%,2,-4%
Cc1ccc(C)c(Cn2c(C(C)NC(=O)c3ccc(F)cc3)nc3ccccc32)c1 (stereo not drawn),/,/,?,-34%,/,-3%
